A short description of assay [1]: Quantitative High-Throughput drug screen in 47 multiple myeloma cell lines against the NCATS MIPE library collection: KMS28PE_JCRB cell viability assay (AID 1918983). Further: nearly all actives have a fitted effect of over 35% in size. The gist of the method:
(§1)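 Viability after 48 h drug exposure was measured as ATP-dependent luminescence. Cells, 500 per well, sat at 37 °C under 5% CO2; DMSO wells set 100%, media-only wells 0%.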

Assay [2] is described as follows: Quantitative High-Throughput drug screen in 47 multiple myeloma cell lines against the NCATS MIPE library collection: L363_DSMZ cell viability assay (AID 1918984). Further: nearly all actives have a fitted effect of over 40% in size. Summed up:
as §1

A short description of assay [3]: Quantitative High-Throughput drug screen in 47 multiple myeloma cell lines against the NCATS MIPE library collection: KMS34_JCRB cell viability assay (AID 1918985). Further: nearly all actives have a fitted effect of over 40% in size. The gist of the method:
as §1

Assay [4] in a line: Quantitative High-Throughput drug screen in 47 multiple myeloma cell lines against the NCATS MIPE library collection: OCIMY7_PLB cell viability assay (AID 1918987). Further: nearly all actives have a fitted effect of over 65% in size. Summed up: as §1
The nature of assay [5]: Quantitative High-Throughput drug screen in 47 multiple myeloma cell lines against the NCATS MIPE library collection: OPM1_PLB cell viability assay (AID 1918989). Further: nearly all actives have a fitted effect of over 40% in size. Summed up: as §1
A short description of assay [6]: Quantitative High-Throughput drug screen in 47 multiple myeloma cell lines against the NCATS MIPE library collection: U266_ATCC cell viability assay (AID 1919864). Further: nearly all actives have a fitted effect of over 35% in size. The gist of the method: as §1
Assay [7] is described as follows: Quantitative High-Throughput drug screen in 47 multiple myeloma cell lines against the NCATS MIPE library collection: VP6_DJ cell viability assay (AID 1919867). Further: nearly all actives have a fitted effect of over 40% in size. Summed up:
as §1

Assay [8] is described as follows: Quantitative High-Throughput drug screen in 47 multiple myeloma cell lines against the NCATS MIPE library collection: PE2_PLB cell viability assay (AID 1919869). Further: nearly all actives have a fitted effect of over 35% in size. Summed up:
as §1

A short description of assay [9]: Quantitative High-Throughput drug screen in 47 multiple myeloma cell lines against the NCATS MIPE library collection: PCM6_Riken cell viability assay (AID 1919870). Further: nearly all actives have a fitted effect of over 30% in size. The gist of the method: as §1
A short description of assay [10]: Quantitative High-Throughput drug screen in 47 multiple myeloma cell lines against the NCATS MIPE library collection: RPMI8226_ATCC cell viability assay (AID 1919871). Further: nearly all actives have a fitted effect of over 30% in size. The gist of the method:
as §1

Assay [11] can be described thus: Quantitative High-Throughput drug screen in 47 multiple myeloma cell lines against the NCATS MIPE library collection: OPM2_DSMZ cell viability assay (AID 1919872). Further: nearly all actives have a fitted effect of over 30% in size. Summed up:
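Luminescent ATP measurement with CellTiter-Glo gives viability, scaled between DMSO-only wells (100%) and media-only wells (0%). Cells, 500 per well, faced library compounds for 48 hours at 37C.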

Assay [12] in a line: Quantitative High-Throughput drug screen in 47 multiple myeloma cell lines against the NCATS MIPE library collection: KMS11_JCRBsus cell viability assay (AID 1919873). Further: nearly all actives have a fitted effect of over 50% in size. The gist of the method: as §1
Assay [13] is described as follows: Quantitative High-Throughput drug screen in 47 multiple myeloma cell lines against the NCATS MIPE library collection: KMS28BM_JCRB cell viability assay (AID 1919874). Further: nearly all actives have a fitted effect of over 35% in size. Summed up:
as §1

The nature of assay [14]: Quantitative High-Throughput drug screen in 47 multiple myeloma cell lines against the NCATS MIPE library collection: OCIMY5_PLB cell viability assay (AID 1918988). Further: nearly all actives have a fitted effect of over 65% in size. The gist of the method:
as §1

Assay [15] in a line: Quantitative High-Throughput drug screen in 47 multiple myeloma cell lines against the NCATS MIPE library collection: SKMM1_PLB cell viability assay (AID 1919863). Further: nearly all actives have a fitted effect of over 35% in size. On viability: series mostly up to about 46 µM. Conditions: SKMM1 myeloma viability, CellTiter-Glo ATP, 48 h; viability: active compounds read low. The gist of the method:
as §1

Assay [16] is described as follows: Quantitative High-Throughput drug screen in 47 multiple myeloma cell lines against the NCATS MIPE library collection: XG6_PLB cell viability assay (AID 1919865). Further: nearly all actives have a fitted effect of over 40% in size. Summed up:
as §1

A short description of assay [17]: Quantitative High-Throughput drug screen in 47 multiple myeloma cell lines against the NCATS MIPE library collection: UTMC2_PLB cell viability assay (AID 1919868). Further: nearly all actives have a fitted effect of over 55% in size. Summed up:
as §1

Assay [18] can be described thus: Quantitative High-Throughput drug screen in 47 multiple myeloma cell lines against the NCATS MIPE library collection: XG1_PLB cell viability assay (AID 1919866). Further: nearly all actives have a fitted effect of over 35% in size. Summed up:
as §1

Records with an inconclusive call do not appear. A number with no mark means an inactive call. Activity calls are given as the source filed them. The call rests on the fitted dose curve; in most records, active means well fitted cell-killing curve with a large enough effect; inconclusive means small, poorly fitted or top-dose-only effect, or effect the other way; inactive means no such curve, though single readings can be large or run the other way.
Potency means the concentration at half of the fitted maximal effect.

Regarding `Cc1cc(NS(=O)(=O)c2ccc(N)cc2)no1`, the Potency result in [1], in assay [2], in assay [3], in [5], in assay [7] and in [8] was “inactive” in each case. The Potency result in [9], in [10], in [11], in assay [12] and in [13] was “inactive” throughout. The Potency is 16600 nM (active) in assay [4] and 10500 nM (active) in assay [6].
With `CCc1c2c(nc3ccc(OC(=O)N4CCC(N5CCCCC5)CC4)cc13)-c1cc3c(c(=O)n1C2)COC(=O)[C@]3(O)CC`, the Potency in assay [1] is 1870 nM (active); in assay [3], 1180 nM (active); in assay [4], 296 nM (active); in assay [14], 1480 nM (active); in [5] it was 13200 nM (active); in assay [15], 526 nM (active). Moreover, the Potency in assay [6] is 166 nM (active); in assay [16] it was 418 nM (active); in [7], 1180 nM (active); in assay [17] it was 418 nM (active); in assay [8], 935 nM (active); in assay [9], 13200 nM (active). Besides, the Potency in assay [10] was 372 nM (active); in assay [13], 469 nM (active).
What is called viability is a read-out of living cells in per cent, often relative to untreated cells. Regarding `Cc1nnc(C(=O)NC(C)(C)c2nc(C(=O)NCc3ccc(F)cc3)c(O)c(=O)n2C)o1`, the Potency result in assay [1], in assay [2], in [3], in [4], in assay [5] and in [6] was “inactive” each time. The Potency entry in assay [16], in assay [7], in assay [17], in [8], in [9] and in assay [10] was “inactive” throughout. The Potency result in assay [11] and in assay [12] was “inactive” each time. Further, the viability in assay [15] was 152%.
Consider `COC(=O)Nc1nc2ccc(C(=O)c3ccccc3)cc2[nH]1`, for which the Potency in assay [1] was 1870 nM (active); in assay [3] it was 935 nM (active); in [4] it was 418 nM (active); in assay [14] it was 418 nM (active); in assay [5], 1660 nM (active); in [15], 332 nM (active). The Potency is 14800 nM (active) in assay [6]; 418 nM (active) in [16]; 2350 nM (active) in [7]; 2960 nM (active) in [8]; 5900 nM (active) in assay [9]; 332 nM (active) in assay [12].
With `Nc1nc(F)nc2c1ncn2[C@@H]1O[C@H](CO)[C@@H](O)[C@@H]1O`, the Potency in assay [1] was 372 nM (active); in assay [2] it was 148 nM (active); in assay [3], 296 nM (active); in [4] it was 118 nM (active); in assay [14], 74.3 nM (active); in assay [5] it was 743 nM (active). Also, the Potency in assay [6] is 296 nM (active); in [16], 209 nM (active); in assay [18], 418 nM (active); in assay [7] it was 132 nM (active); in [8], 209 nM (active); in [9], 264 nM (active). The Potency was 418 nM (active) in assay [10], 833 nM (active) in assay [11], 296 nM (active) in assay [12] and 526 nM (active) in [13].
As to `COc1cc(NCc2ccc3nc(N)nc(N)c3c2C)cc(OC)c1OC`, the Potency in [1] was 14800 nM (active); in assay [3] it was 3720 nM (active); in assay [4] it was 1480 nM (active); in assay [14], 6620 nM (active); in assay [5], 5900 nM (active); in assay [15] it was 11800 nM (active). For the same molecule, the Potency is 1480 nM (active) in [6]; 11800 nM (active) in assay [16]; 3720 nM (active) in assay [18]; 2640 nM (active) in [7]; 4690 nM (active) in assay [9]; 16600 nM (active) in assay [10]. In addition, the Potency in assay [12] was 2640 nM (active).
In the case of `CC(=O)Oc1ccccc1C(=O)Nc1ncc([N+](=O)[O-])s1`, the Potency is 38200 nM (active) in assay [1]; 17100 nM (active) in assay [2]; 42900 nM (active) in [3]; 21500 nM (active) in assay [4]; 13600 nM (active) in [14]; 24100 nM (active) in assay [5]. In addition, the Potency is 38200 nM (active) in assay [15]; 24100 nM (active) in assay [16]; 30300 nM (active) in assay [18]; 17100 nM (active) in assay [7]; 13600 nM (active) in assay [8]; 27000 nM (active) in [9]. In addition, the Potency was 19100 nM (active) in assay [10] and 17100 nM (active) in assay [12].
As to `COc1ccc2c(c1)c(CC(=O)OCC(=O)O)c(C)n2C(=O)c1ccc(Cl)cc1`, the Potency result in assay [1], in assay [2], in [3], in assay [5], in [6] and in assay [16] was “inactive” throughout. In addition, the Potency result in [18], in assay [9], in assay [10], in [11], in assay [12] and in assay [13] was “inactive” throughout. The viability in assay [15] is 138%.
Take `CCC(=O)O[C@]1(C(=O)CCl)[C@@H](C)C[C@H]2[C@@H]3CCC4=CC(=O)C=C[C@]4(C)[C@@]3(F)[C@@H](O)C[C@@]21C`: the Potency result in assay [1], in [3], in [5], in assay [16], in assay [18] and in [8] was “inactive” throughout. The Potency result in assay [9], in assay [11] and in assay [13] was “inactive” throughout. The Potency was 9.3 nM (active) in [2], 1320 nM (active) in assay [14], 33.2 nM (active) in assay [7] and 5.9 nM (active) in assay [10]. For the same molecule, the viability in assay [15] was 109%.
In the case of `O=P(O)(O)C(O)(Cc1cccnc1)P(=O)(O)O`, the Potency result in [1], in assay [2], in assay [14], in assay [5], in assay [16] and in assay [18] was “inactive” throughout. For the same molecule, the Potency result in assay [7], in assay [8], in [9], in [11] and in [12] was “inactive” each time.
As to `CC(C)(C#N)c1cc(Cn2cncn2)cc(C(C)(C)C#N)c1`, the Potency entry in [1], in assay [2], in [3], in assay [14], in assay [5] and in assay [16] was “inactive” each time. The Potency result in [18], in assay [8], in [9], in [10], in assay [11] and in assay [12] was “inactive” each time. Further, in [13], the Potency result was “inactive”.
Turning to `C[C@@H]1CN(c2c(F)c(N)c3c(=O)c(C(=O)O)cn(C4CC4)c3c2F)C[C@H](C)N1`, the Potency entry in assay [1], in assay [2], in assay [3], in [5], in assay [16] and in [18] was “inactive” in each case. The Potency entry in [17], in assay [8], in [9], in [10], in assay [11] and in [12] was “inactive” each time. Also, in assay [15], the viability was 160%.
